Screens from PubChem.
Shown are actives, neighbours in structure and some others; about 27% of the full set was active somewhere.
sEH activator: activators of human soluble epoxide hydrolase. P34913. purified human sEH enzymatic activity, activator screen. activation, % at 2 µM. 91,000 tested, 0.04% active. AID 717; in the data active = activation above about 37%
Target sequence (P34913 whole entry, looked up): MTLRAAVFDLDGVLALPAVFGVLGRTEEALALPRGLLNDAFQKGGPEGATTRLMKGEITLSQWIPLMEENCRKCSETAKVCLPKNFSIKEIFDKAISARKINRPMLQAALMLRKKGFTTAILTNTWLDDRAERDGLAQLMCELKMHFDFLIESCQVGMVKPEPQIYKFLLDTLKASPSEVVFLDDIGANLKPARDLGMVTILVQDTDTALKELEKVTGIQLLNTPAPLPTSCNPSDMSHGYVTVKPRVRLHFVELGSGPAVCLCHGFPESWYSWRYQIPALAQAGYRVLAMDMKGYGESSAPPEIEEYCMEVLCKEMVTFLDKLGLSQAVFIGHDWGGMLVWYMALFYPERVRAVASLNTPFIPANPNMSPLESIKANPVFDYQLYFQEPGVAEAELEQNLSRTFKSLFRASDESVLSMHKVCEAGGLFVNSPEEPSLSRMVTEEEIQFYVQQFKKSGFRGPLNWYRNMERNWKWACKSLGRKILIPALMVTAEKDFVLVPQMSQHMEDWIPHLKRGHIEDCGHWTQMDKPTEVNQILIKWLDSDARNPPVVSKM
CYP2C19 act: activators of human cytochrome P450 2C19. activation factor at 5 µM. recombinant CYP2C19, luciferin-H EGE luminescence; hits give high values; 0 = fully inhibited enzyme, 1 = untreated enzyme. AID 1025. P33261. 96,000 tested, under 10 active;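 active = activation factor of at least 2 at 5 µM in the primary screen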
CYP2C9 act: increases human cytochrome P450 2C9 activity. P11712. recombinant CYP2C9, luciferin-H conversion, luminescence; hits give high values; factor 1 = untreated enzyme, 0 = blocked. activation factor at 5 µM. 96,000 tested, 1.4% active. AID 1024;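 active = activation factor of 2 or more for CYP2C9 at a 5 µM dose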
sEH inh: blocks human soluble epoxide hydrolase activity. 91,000 tested, 0.34% active. P34913. AID 707. recombinant human sEH enzymatic activity assay. inhibition, % at 2 µM; in the data active = inhibition above about 80%
CYP2C9 inh: blocks human cytochrome P450 2C9; 96,000 tested, 20% active; P11712; inhibition, % at 5 µM; CYP2C9 Supersomes, luciferin-H conversion, luminescence; AID 777;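 active = blocking of liver enzyme CYP2C9 beyond about 50% at 5 µM, limit read from the data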
CYP2C19 inh: blocks human cytochrome P450 2C19; CYP2C19 Supersomes, luciferin-H EGE luminescence, 30 min; AID 778; inhibition, % at 5 µM; 96,000 tested, 21% active;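 active = CYP2C19 inhibition above a set limit at 5 µM in the primary screen, cut at about 50% in these data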
A number is an active result; n = inactive; x = no result given.

SMILES	sEH activator	CYP2C19 act	CYP2C9 act	sEH inh	CYP2C9 inh	CYP2C19 inh
COc1ccc(C(=O)Nc2ccc(S(=O)(=O)N3CCOCC3)cc2)cc1OC	n	n	n	n	n	n
COc1ccc(C)cc1S(=O)(=O)N(CC(=O)O)c1ccccc1	n	n	n	n	n	n
O=C(COC(=O)CCc1ccc(S(=O)(=O)N2CCCCC2)cc1)Nc1ccc2c(c1)OCO2	x	n	n	x	76	n
O=C(Cn1ncc2c3ccccc3n(Cc3ccc(F)cc3)c2c1=O)N1CCN(c2ncccn2)CC1	n	n	n	n	95	99
Cc1nc(N2CCN(c3ccccc3)CC2)nc2c1C(=O)CC(C)C2 (stereo unspecified)	n	n	n	n	n	n
CC1CCN(C(=O)COC(=O)c2ccc(Br)o2)CC1	n	n	n	n	n	60.5
Cc1ccc(C2C(C#N)=C(N)Oc3c2sc2ccccc32)o1 (stereo unspecified)	n	n	n	n	81	63
CCOC(=O)c1c(NC(=O)c2ccccc2C)sc2c1CC(C)(C)OC2	n	n	n	n	77.1	n
CCCOc1ccc2[nH]cc(C(=O)O)c(=O)c2c1	n	n	n	n	n	n
O=C(Cn1cc(C(F)(F)F)ccc1=O)N1CCN(S(=O)(=O)c2ccccc2)CC1	n	n	n	n	n	n
COc1cccc(N2CCN(C3CC(=O)N(c4ccc(F)c(Cl)c4)C3=O)CC2)c1 (stereo unspecified)	n	n	n	n	55	n
COCCCn1c(N)c(-c2nc3ccccc3n2C)c2nc3ccccc3nc21	n	n	n	n	66.1	70.5
COc1ccc(N(CC(=O)Nc2cccc(N(C)S(C)(=O)=O)c2)S(C)(=O)=O)cc1OC	n	n	n	n	n	n
CCc1ccc(NC(=O)N(Cc2cccnc2)Cc2ccco2)cc1	n	n	n	n	87.1	97.8
C=CCn1c(SCc2nc(N)nc(N3CCCCC3)n2)nnc1-c1ccco1	n	n	n	n	n	58.8
COc1cc(C(c2nnnn2C2CCCC2)N2CCc3ccccc3C2)ccc1O (stereo unspecified)	x	n	n	x	57	n
CCOc1ccccc1N1CCN(C(=O)c2c(C)noc2C)CC1	n	n	n	n	n	n
CC1CCN(c2c(NCc3ccc(C(=O)NCC4COc5ccccc5O4)cc3)c(=O)c2=O)CC1 (stereo unspecified)	n	x	x	n	x	x
CCOC(=O)C(O)(CC(=O)Nc1ccc(Cl)cc1Cl)C(F)(F)F (stereo unspecified)	n	x	x	n	x	x
COC(=O)c1ccccc1S(=O)(=O)N(Cc1cc2cc3c(cc2[nH]c1=O)OCO3)C1CCCCC1	n	n	n	n	n	n
CC(=O)c1cccc(NC(=O)CN2C(=O)NC3(CCCCCCC3)C2=O)c1	n	n	n	n	n	n
Cc1ccc2cc(CN(CC3CCCO3)S(=O)(=O)c3c(C)ccc4nsnc34)c(=O)[nH]c2c1 (stereo unspecified)	n	n	n	n	52.3	n
CCOc1ccc(NC(=O)CSc2nnc(Cc3cccn3C)n2-c2ccc(OC)cc2)cc1	n	n	n	n	n	n
Clc1ccc2c(NCc3ccco3)ncnc2c1	n	n	n	n	55	79
CCCC(=O)C1=C(O)C(C(=O)OC)C(C)(C)CC1=Nc1ccccc1 (stereo unspecified)	n	n	n	n	82.1	86.8
SMILES	sEH activator	CYP2C19 act	CYP2C9 act	sEH inh	CYP2C9 inh	CYP2C19 inh
Cc1ccc2cccc(OC(=O)c3ccc4c(c3)OCCO4)c2n1	n	n	n	n	n	n
CCCc1ncc(C(O)c2ccc(OC)cc2)n1C (stereo unspecified)	x	n	n	x	n	n
CCN(CC)c1ccc(NC(=O)CN2CCN(CC(=O)Nc3ccccc3F)CC2)cc1	n	n	n	n	n	n
CC(Oc1ccc(F)cc1)C(=O)Nc1sc2c(c1C(=O)NCc1cccnc1)CCCC2 (stereo unspecified)	n	n	n	n	94	78
COC(=O)CC(NC(=O)c1ccco1)c1ccc(C(C)C)cc1 (stereo unspecified)	n	n	n	n	n	n
Cc1cc(C)n2nc(SCN3C(=O)c4ccccc4C3=O)nc2n1	x	n	n	x	n	83
Cc1cccc(OCc2nnc(SCC(=O)N3c4ccccc4CC3C)n2C)c1C (stereo unspecified)	n	x	x	n	x	x
S=C(c1ccc(-c2cccc(Cl)c2)o1)N1CCOCC1	x	n	n	x	n	50.3
CN(C)c1ccc(/C=C/C(=O)c2cccc(Br)c2)cc1	n	n	n	n	n	93
Cc1cc(C)nc(SCCn2c(N3CCCCC3)nc3c2c(=O)n(C)c(=O)n3C)n1	n	n	n	n	n	n
Cc1cc(C)n(-c2nc3ccccc3nc2N2CCN(S(=O)(=O)c3ccc4ccccc4c3)CC2)n1	n	n	n	n	n	n
CCCN(C(=O)c1cccs1)c1nnc(-c2ccncc2)s1	n	n	n	n	55	99
COc1ccc(CN(CCC#N)C(=S)NC(=O)c2ccccc2)cc1	n	n	n	n	92	n
CSc1nc(C)cc(C)c1S(=O)(=O)c1ccccc1C	n	n	2.9	n	n	n
O=[N+]([O-])c1ccc(NC(=S)NCCc2ccc(Cl)cc2)cc1	n	n	n	n	n	n
O=C(NCC(c1cccnc1)N1CCOCC1)c1ccc2c(c1)OCO2 (stereo unspecified)	n	x	x	n	x	x
Cc1noc(NS(=O)(=O)c2ccc(NC(=O)CS(=O)(=O)c3ccccc3)cc2)c1C	n	n	n	n	53.7	n
CC(=O)c1c(C)n(-c2ccccc2)c2ccc(OCC(O)CN3CCOCC3)cc12 (stereo unspecified)	n	n	n	n	68	77
CCOc1cc(C=O)ccc1OCCCN1C(=O)NC(C)(C)C1=O	n	n	n	n	n	68
c1ccc(Cn2nnnc2C(c2ccccn2)N2CCOCC2)cc1 (stereo unspecified)	n	n	n	n	n	n
O=C(O)c1ccc(-n2nnnc2Oc2cccc3cccnc23)cc1	n	n	n	n	n	n
O=C(Nc1nc2n(n1)C(c1ccc(Cl)cc1)CC(c1ccc(Cl)cc1)N2)c1ccco1 (stereo unspecified)	n	n	n	n	82.1	71.1
Cc1c(C(=O)NCc2ccc3c(c2)OCO3)oc2ccc(S(=O)(=O)N3CCCCC3)cc12	n	n	n	n	59	n
COc1cccc(C(=O)Nc2cc(C)ccc2NC(=O)COc2ccccc2)c1	n	n	n	n	n	n
CCOC(=O)c1cc(-c2ccc(C)cc2)n(CCC(=O)NCCCOC)c1C	n	n	n	n	100.0	93.0
COC(=O)c1cccc(NC(=O)c2ccc3c(c2)C(=O)N(CC2CCCO2)C3=O)c1 (stereo unspecified)	n	n	n	n	n	n
Cc1cc(C)c(S(=O)(=O)Nc2ccc[nH]c2=O)c(C)c1	n	n	4	n	n	84.8
CCc1nnc(NC(=O)CN2CCN(c3ccc(Cl)cc3)CC2)s1	n	x	x	n	x	x
Cc1cc(CSc2ccccc2)ccc1NC(=O)c1ccc(Cl)c([N+](=O)[O-])c1	n	n	n	n	n	n
